Results from PubChem BioAssay (NCI).
The panel holds about 83,000 compounds, 20% with a hit somewhere; the sample as a whole holds those more often.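 Compound tested at a single concentration for 48 hours in 96-well plates; a percent growth value below 10 was scored as active.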 Unmarked numbers belong to inactive results. Calls of active or inactive are those of the source.

Legend:
Assay in all cases: NCI-60 one-dose screen, 48 h (100 = growth as untreated, 0 = no growth, -100 = all killed)
Settings in all cases: 10 µM unless noted
HCT-15 colon = system: HCT-15 colon
HT29 colon = system: HT29 colon
SNB-75 CNS = system: SNB-75 CNS
SNB-19 CNS = system: SNB-19 CNS
U251 CNS = system: U251 CNS
PC-3 prostate = system: PC-3 prostate
SK-MEL-5 melanoma = system: SK-MEL-5 melanoma
UACC-62 melanoma = system: UACC-62 melanoma
LOX IMVI melanoma = system: LOX IMVI melanoma
SK-MEL-28 melanoma = system: SK-MEL-28 melanoma

SMILES	growth (HCT-15 colon)	growth (HT29 colon)	growth (SNB-75 CNS)	growth (SNB-19 CNS)	growth (U251 CNS)	growth (PC-3 prostate)	growth (SK-MEL-5 melanoma)	growth (UACC-62 melanoma)	growth (LOX IMVI melanoma)	growth (SK-MEL-28 melanoma)
Cn1c(COC(=O)NCCn2ccnc2)nc2c(N3CCOCC3)nc(-c3ccccc3)nc21	-51.3% (active)	-12.1% (active)	-89.9% (active)	8.21% (active)	-61% (active)	-74.7% (active)	-96% (active)	-93.9% (active)	-88.9% (active)	-98.8% (active)
Cc1nc2sc(C(=O)Nc3cccc(Br)c3)c(N)c2cc1C(=O)c1ccc(C(F)(F)F)cc1	88.1%	90.3%	55%	82.3%	58.7%	70.2%	91%	82.7%	73.3%	92.1%
CC[C@H](CC[C@@H](C)[C@H]1CC[C@H]2[C@@H]3CC=C4C[C@@H](OCCc5nn[nH]n5)CC[C@]4(C)[C@H]3CC[C@]12C)C(C)C	102%	94.8%	107%	110%	105%	112%	111%	118%	99.9%	110%
C=C1C(=O)O[C@H]2[C@H]1CC/C(CNC(=O)/C=C/c1ccccc1F)=C\CC[C@@]1(C)O[C@@H]21	-63.4% (active)	-17.2% (active)	94.1%	56.4%	52.5%	37.3%	66.1%	-5.46% (active)	-25% (active)	-33.9% (active)
NC(=S)N/N=C/c1ccc(OC(=O)COc2cc(Cl)c(Cl)cc2Cl)cn1	81%	70.7%	98.8%	91.6%	54%	59.8%	21.8%	39.7%	25.1%	89%
C[C@]12C[C@H]1CC[C@]1(C)[C@@H]2CC[C@@]23C[C@H](CC[C@H]21)[C@@](O)(CO)C3	88.6%	100%	105%	95.4%	103%	88.9%	97.7%	76.2%	93.6%	105%
O=C(NCCN1CCOCC1)OCc1nc2nc(Cl)nc(N3CCOCC3)c2[nH]1	16.4%	122%	1.3% (active)	36.2%	19.7%	24%	-29.7% (active)	35.1%	16.5%	61.9%
CCCCCCCCN1C(=O)/C(=c2\sc3n(c2=O)C2C(NN=3)N(CC)C(=O)N2CC)c2ccccc21 (stereo not given)	93.2%	100%	-13% (active)	45.7%	46.2%	81.7%	96.9%	76.3%	81.9%	88.3%
O=C(CN1CCOCC1)Nc1ccc2ncnc(Nc3ccc(Oc4cccc(F)c4)c(Cl)c3)c2c1	72.8%	83.5%	79.5%	73.2%	85.7%	59.3%	68.5%	76.7%	80.4%	83%
O=C1CCC(NC(=S)Nc2ccccc2)N1 (stereo not given)	113%	98.3%	113%	100%	104%	102%	106%	99.9%	97.5%	108%
Cn1ncc2c(Nc3ccccc3Cl)nc(Cl)nc21	98.4%	96.2%	78.6%	114%	112%	109%	107%	87.1%	104%	119%
CC(=O)OCC(=O)[C@@]1(O)CC[C@H]2[C@@H]3CC(=C(Br)Br)C4=CC(=O)CC[C@]4(C)[C@H]3C(=O)C[C@@]21C	94.4%	92.1%	81.2%	92.6%	82.9%	76.1%	95.2%	82.5%	97.3%	102%
COc1ccc(/C(C)=N/NC(=O)CSc2nc3ccccc3c(=O)n2Cc2ccc(S(N)(=O)=O)cc2)c(OC)c1	96.2%	111%	82.9%	95.5%	103%	97.1%	98%	96.9%	94.2%	110%
COc1ccc2c(/C=C3/C(=O)NC(=S)NC3C)cc(=O)oc2c1 (stereo not given)	103%	88.8%	87.3%	102%	94.2%	78.6%	99.4%	96.8%	95.3%	109%
O=C(Cc1ccc(/C=C/C(=O)c2ncc[nH]2)cc1)Nc1ccc(C(F)(F)F)cc1	-51.6% (active)	-32.5% (active)	43.6%	15.3%	-88.8% (active)	36.6%	47.7%	46.5%	-80% (active)	67.3%
O=CNc1cc(Cl)cc(Cl)c1	103%	101%	104%	99.7%	102%	96.1%	102%	96.1%	108%	103%
O=C(O)c1cn(C2CC2)c2cc(N3CCN(C(=O)C[n+]4cccc5ccccc54)CC3)c(F)cc2c1=O	55%	78.7%	75.1%	83.8%	64.4%	77.1%	94.6%	42.7%	20.7%	56.8%
O=S(=O)(NCCCNc1nccc(-c2c(-c3cccc(O)c3)nc3occn23)n1)c1ccc(F)cc1	90.2%	36.3%	104%	113%	95.3%	81.4%	35.7%	-1.99% (active)	44.4%	33.7%
COc1c(Cl)cc(Cl)c2ccc(C=C3C(=O)NC(=S)NC3=O)nc12	103%	109%	95%	99.2%	105%	105%	101%	105%	101%	103%
COc1ccccc1C(C[N+](=O)[O-])c1c(-c2ccccc2)[nH]c2cc(C)ccc12 (stereo not given)	44%	35.8%	42.7%	81%	83.9%	69.5%	74.9%	43.8%	70.1%	78.9%
COc1cc2ncnc(Nc3ccc(C(=O)/C=C/c4ccc(C(F)(F)F)cc4F)cc3)c2cc1OC	104%	98.8%	87.7%	98.2%	85.4%	83%	104%	100%	92%	109%
Cc1ccc(C(=O)Nc2ccccc2C(=O)N/N=C(\c2ccccc2)c2ccccn2)cc1	29.1%	24.9%	22.1%	26.2%	22.6%	33.1%	-4.18% (active)	5.33% (active)	5.79% (active)	32.4%
CCCC/C(=N\N=C(N)N)c1ccc(F)cc1	23.4%	1.87% (active)	-1.82% (active)	41.6%	32.1%	26.3%	2.87% (active)	45.3%	26.5%	54%
COc1cc(C2CC(c3cccc(Nc4ccncc4)c3)=NN2C(C)=O)cc(OC)c1OC (stereo not given)	98%	78.5%	67.4%	93%	91.5%	84.2%	89.9%	93.9%	85.3%	96.6%
C=C(C)[C@@H]1CC[C@]2(CO)CC[C@]3(C)[C@H](CC[C@@H]4[C@@]5(C)CCCNC(C)(C)[C@@H]5CC[C@]43C)[C@@H]12	3.28% (active)	2.58% (active)	77.1%	49.6%	7.49% (active)	25.6%	-82.5% (active)	43.2%	-57.7% (active)	-65.4% (active)
[2H]C1([2H])NC([2H])([2H])C([2H])([2H])N(c2ccc(Nc3ncc4cc(C(=O)N(C)C)n(C5CCCC5)c4n3)nc2)C1([2H])[2H]	85%	34%	65.5%	64.3%	61.4%	62.3%	78.3%	78.7%	49.2%	88.6%
